Out of some 310,000 compounds screened, about 3,900 (1.3%) were called active.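 How the source made its calls: active means calcium-response B-score plate-corrected more than 3 library SD below zero, starting fluorescence within 5 deviations, no agonist response on first addition; inactive means the rest.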 Shown is part of a subset that was picked to be rich in actives. Where a structure was tested more than once in an assay, its records may differ in their call.
The molecules below were run against Mas-related G-protein coupled receptor member X1 (Homo sapiens) (UniProt Q96LB2) (assay: antagonists of human MrgX1 receptor, primary screen, HEK293 cells, Fluo-4 calcium flux (AID 588676;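 on B-score: peak minus trough fluorescence over baseline after final BAM8-22 challenge near maximal dose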)). Settings: Fluo-4, BAM8-22 antagonism, at 10 µM; hits give low values.
Mas-related G-protein coupled receptor member X1 (Homo sapiens), sequence (Q96LB2 whole entry, looked up): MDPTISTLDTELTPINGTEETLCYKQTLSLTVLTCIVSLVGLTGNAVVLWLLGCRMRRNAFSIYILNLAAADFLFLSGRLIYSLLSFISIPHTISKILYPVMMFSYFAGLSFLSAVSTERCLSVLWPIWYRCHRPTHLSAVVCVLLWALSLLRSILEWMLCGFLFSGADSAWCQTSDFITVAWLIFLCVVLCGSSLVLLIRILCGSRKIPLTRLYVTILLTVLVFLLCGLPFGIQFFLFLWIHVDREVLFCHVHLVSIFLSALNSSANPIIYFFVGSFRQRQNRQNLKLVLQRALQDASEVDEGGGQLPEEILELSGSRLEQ

Row | Compound | B-score | outcome
1 | Cc1nn(-c2ccccc2)c(C)c1NC(=O)COC(=O)c1cc(Cl)ccc1O | inactive | 
2 | Cc1cc(-c2ccc(S(=O)(=O)N3CCN(c4cccc(C(F)(F)F)c4)CC3)s2)on1 | inactive | 
3 | CCC(=O)N(C)C(c1ccccc1Cl)c1nnnn1-c1c(C)cccc1C (stereo not given) | inactive | 
4 | CCN(CC(=O)Nc1cc(Cl)ccc1C)C(=O)Cn1c(=O)cnc2ccccc21 | inactive | 
5 | COc1cccc(CNC(=O)C2CCN(S(=O)(=O)c3cccc4cccnc34)CC2)c1 | -4.66 (active) | 
6 | Cc1nccn1CCC1CCCCN1C(=O)CCc1nnc(-c2ccsc2)o1 (stereo not given) | -4.86 (active) | 
7 | CCOc1cc(S(=O)(=O)NCc2ccc3c(c2)OCO3)ccc1F | inactive | 
8 | O=C(/C(=C/c1cccc(Cl)c1)c1nc2ccccc2[nH]1)c1ccccc1 | inactive | 
9 | Cc1ccc(C(=O)OC2=CC(=O)CC(C)(C)C2)cc1 | inactive | 
10 | CC(NC(=O)c1ccccc1F)c1cccc2ccccc12 (stereo not given) | inactive | 
11 | CCCN(CC(=O)Nc1ccc(C(N)=O)cc1)CC(=O)Nc1ccccc1C | inactive | 
12 | CCOc1ccccc1NC(=O)CCN1CCN(S(=O)(=O)c2ccc(OC)cc2)CC1 | -4.98 (active) | 
13 | CC1(C)Cc2c(C#N)c(SCc3nc4ccccc4[nH]3)nc(N3CCOCC3)c2CO1 | inactive | 
14 | COc1ccc(NC(=O)c2ccco2)cc1NC(=O)c1ccc(C#N)cc1F | inactive | 
15 | CCCCn1c(N)c(N(CC(C)C)C(=O)c2ccc(-n3c(C)ccc3C)cc2)c(=O)[nH]c1=O | inactive | 
16 | O=C(Cc1ccccc1)Nc1cccc(NC(=O)c2ccccc2)c1 | inactive | 
17 | O=C(CN1CCN(c2ccc(Cl)cc2)CC1)c1ccccc1 | inactive | 
18 | COc1ccc(N2C(=O)C(CC(=O)Nc3ccccc3)N(Cc3ccc(OC)c(OC)c3)C2=O)cc1 (stereo not given) | inactive | 
19 | Cc1ccc(C)c(N2CCN(C(=O)Cn3ncn4cccc4c3=O)CC2)c1 | inactive | 
20 | CCN(CC)c1ccc(NC(=O)c2ccc(=O)[nH]c2)cc1S(=O)(=O)Nc1ccc(OC)cc1 | -4.78 (active) | 
21 | CCN(CC)CC(=O)Nc1nn(-c2ccccc2)nc1C(N)=O | -7.03 (active) | 
22 | CCCn1nc2cc(C(=O)NCc3ccccc3)ccc2c1OCC | inactive | 
23 | Cc1cccc(-n2c(Cc3cc(=O)[nH]c(=O)[nH]3)nnc2SC(C)C)c1 | -6.63 (active) | 
24 | Cc1cccc(N2CCN(C(=O)/C=C/c3ccco3)CC2)c1C | inactive | 
25 | Clc1ccc(-c2nnc(-c3ccccc3)nc2N2CCSCC2)cc1 | inactive | 

Row | Compound | B-score | outcome
26 | CCC(=O)NC(Nc1nc2ccc(C)cc2s1)(C(=O)OC)C(F)(F)F (stereo not given) | inactive | 
27 | CC(C)c1ccc2c(c1)c(SC(C)(C)C)c(CC(C)(C)C(=O)O)n2Cc1ccc(Cl)cc1 | -4.82 (active) | inactive
28 | COc1ccccc1OCc1nnc(SCC(N)=O)n1-c1ccccc1 | inactive | 
29 | O=C(O)CCc1nc2cc(Cl)ccc2n(Cc2ccccc2)c1=O | inactive | 
30 | Clc1ccc(Nc2nc(-c3cccs3)cs2)nc1 | inactive | 
31 | COc1cccc(N(Cc2nnc3n2CCCCC3)C(=O)Nc2ccccc2F)c1 | inactive | 
32 | O=C(CCCN1C(=O)c2ccccc2C1=O)Oc1ccc(Cl)cc1 | inactive | 
33 | CCOc1ccc(NS(=O)(=O)c2ccc(C(=O)NC3CCN(Cc4ccccc4)CC3)cc2)cc1 | inactive | 
34 | CCOC(=O)CSc1nc(C)c(Oc2ccc(Cl)cc2Cl)c(=O)[nH]1 | inactive | 
35 | O=C(CSCc1ccc([N+](=O)[O-])cc1)NCCSCc1ccccc1 | inactive | 
36 | CC(C)NC(=S)Nc1cccc2cnccc12 | -4.98 (active) | 
37 | COc1ccccc1OCC(=O)Nc1ccccc1C(=O)NC1CC1 | inactive | 
38 | O=C(CSc1nnc(Cc2ccccc2)n1-c1ccccc1)N1CCOCC1 | inactive | 
39 | C=CC[n+]1c(-c2ccc(C)cc2)csc1NNC(=O)Nc1ccccc1 | inactive | 
40 | COc1ccccc1Oc1nc(-c2cccnc2)nc2ccccc12 | -5.1 (active) | 
41 | COc1ccc(C(=O)NCc2nnc(SCC(=O)NC3=NCCS3)n2C)cc1 | inactive | 
42 | O=C(c1cccs1)C1C(c2ccc(Br)cc2)NC(=S)NC1(O)C(F)(F)F (stereo not given) | -6.04 (active) | 
43 | CNC(=O)c1csc(-c2ccccc2)n1 | inactive | 
44 | CC1=NN(c2ccccc2)C(=O)C1C(=O)c1ccc([N+](=O)[O-])cc1 (stereo not given) | -4.73 (active) | 
45 | COc1ccc(CCNC(=O)C2CC3Cn4c(nc5cc(C)c(C)cc54)C3N2C)cc1 (stereo not given) | inactive | 
46 | CCCNC(=O)CSc1nc(Cc2ccccc2)nc2ccccc12 | inactive | 
47 | CCc1ccc2nc3sc(C(=O)Nc4nnc(CC)s4)c(N)c3cc2c1 | -7.06 (active) | 
48 | COc1ccc(/C=N/NC(=O)c2cc(-c3cccc(C)c3)nc3ccccc23)cc1O | inactive | 
49 | COc1ccc(CC(=O)Nc2nc(-c3ccc(F)c(F)c3)cs2)cc1OC | -5.43 (active) | 
50 | O=C(/C=C/c1ccc(N2CCOCC2)cc1)c1ccccc1 | inactive | 

Row | Compound | B-score | outcome
51 | COc1ccc(C)cc1NC(=O)CN(C)S(=O)(=O)c1ccc2c(c1)n(C)c(=O)c(=O)n2C | inactive | 
52 | FC(F)(F)c1cc(-c2cccs2)nc(NCc2ccco2)n1 | -5.29 (active) | 
53 | CCS(=O)(=O)c1ccc2oc(SCC(=O)N3c4ccccc4CC3C)nc2c1 (stereo not given) | inactive | 
54 | Cn1nc(C(F)(F)F)cc1-c1ccc(/C=C(\C#N)C(=O)c2cccc(C(F)(F)F)c2)s1 | inactive | 
55 | O=C(CC1CCCCC1)NCc1ccc(F)cc1 | inactive | 
56 | Cc1ccc(Nc2nc(-c3ccc(O)cc3O)cs2)nc1 | -4.59 (active) | 
57 | O=C(NCCCN1CCCC1=O)c1ccc(S(=O)(=O)Nc2ccccc2)cc1 | inactive | 
58 | COc1ccc(NC(=O)CCC(=O)N2CCN(S(=O)(=O)c3ccc(C)cc3)CC2)c(OC)c1 | inactive | 
59 | Cc1ccc2cc3cc(C(=O)N4CCCCCC4)oc3nc2c1 | inactive | 
60 | CC(=O)Nc1ccc(S(=O)(=O)N2CCC(C(=O)N[C@@H](Cc3ccccc3)C(=O)O)CC2)cc1 | inactive | 
61 | O=C(CCn1c(=S)[nH]c2cc3c(cc2c1=O)OCO3)NCc1ccc(Cl)cc1 | inactive | 
62 | Cc1ccccc1N1CC(C(=O)Nc2ccc(S(=O)(=O)N3CCCC3)cc2)CC1=O (stereo not given) | inactive | 
63 | CCOc1ccc(CN2CCN(Cc3ccc4cc(F)ccc4n3)CC2CCO)cc1 (stereo not given) | inactive | 
64 | CCOc1ccc(C(CC(=O)O)n2cnnn2)cc1OC (stereo not given) | inactive | 
65 | Cc1ccc(CCC(=O)Nc2ncc(Cc3cc(Cl)ccc3Cl)s2)o1 | inactive | 
66 | C[C@@H](NC(=O)OC(C)(C)C)c1nnc(S(=O)(=O)Cc2ccccc2)o1 | inactive | 
67 | COc1ccc(C(=O)Cc2cnn(-c3ccccc3)c2)c(O)c1 | inactive | 
68 | COc1cc(CC(=O)Nc2nc(-c3ccc(F)c(F)c3)cs2)cc(OC)c1OC | inactive | 
69 | COc1cccc2cc(C(N)=O)/c(=N\NC(=O)c3ccccc3)oc12 | inactive | 
70 | COc1ccccc1NC(=O)CCC(=O)OC(C)C(=O)c1ccccc1 (stereo not given) | inactive | 
71 | Cn1nccc1C(=O)NC1CCCc2c1cnn2-c1ccc(F)cc1F (stereo not given) | inactive | 
72 | COCCC(=O)Nc1ccc2c(c1)CN(C(=O)CCOC)CC2 | inactive | 
73 | CCCOc1ccc(CNC(=O)C2CCN(c3nn4c(=O)cc(C)nc4s3)CC2)cc1 | inactive | 
74 | Cc1c(C)c(C)c(S(=O)(=O)NCCc2ccccn2)c(C)c1C | inactive | 
75 | CCOc1ccc(-n2cnc3c(=O)[nH]c(N)nc32)cc1 | inactive | 

Row | Compound | B-score | outcome
76 | COc1cc(CCC(=O)Nc2ccncc2Cl)cc(OC)c1OC | -6.22 (active) | 
77 | CCn1c(SCC(=O)Nc2cc(C)ccc2C)nnc1-c1cnccn1 | inactive | 
78 | COc1ccc(C(=O)NC2CCCc3c2cnn3-c2cccc(C)c2C)c(OC)n1 (stereo not given) | -8.89 (active) | 
79 | COc1ccc(-n2c(SCC(=O)NCc3cccs3)nnc2-c2ccoc2C)cc1 | inactive | 
80 | COc1ccc(-c2nn(C)c(=O)c3ccccc23)cc1NC(=O)COc1ccccc1 | -8.18 (active) | 
81 | O=C(CSc1nnnn1-c1ccc(O)cc1)N1N=C(c2ccc3ccccc3c2)CC1c1ccccc1 (stereo not given) | inactive | 
82 | NS(=O)(=O)c1ccc(NC(=S)Nc2ccc(Br)c(Cl)c2)cc1 | -5.41 (active) | 
83 | CCOC(=O)c1c(NC(=O)C(C)Sc2c[nH]c3ccccc23)sc2c1CCC2 (stereo not given) | inactive | 
84 | C=CCn1cnc2scc(-c3ccccc3)c2c1=O | inactive | 
85 | O=C(COc1ccccc1F)NC1CC1 | inactive | 
86 | C/C(=N/N1CCN(Cc2cccc3ccccc23)CC1)c1cccnc1 | inactive | 
87 | S=C(NCCc1ccccc1)NCC1CCCO1 (stereo not given) | inactive | 
88 | O=C(NCC(c1cccs1)N1CCOCC1)c1cc(Cl)ccc1[N+](=O)[O-] (stereo not given) | inactive | 
89 | C#CCOCCOCCOCCNc1nc(N2CCN(C(=O)CCCCCCCCCCNC(=O)[C@H]([C@@H](C)CC)n3cc(CCCCN=C(N)N)nn3)CC2)nc(N2CCN(C(=O)CCCCCCCCCCNC(=O)[C@H](CO)n3cc(CCCSC)nn3)CC2)n1 | inactive | 
90 | O=C(Nc1ncccc1O)c1ccc(S(=O)(=O)N2CCCCCC2)cc1 | inactive | 
91 | CCCCN(CC)CCNC(=O)c1[nH]c(C)c(C(C)=O)c1C | inactive | 
92 | COc1cc(C)c(S(=O)(=O)N2CCOCC2)c(C)c1C | inactive | 
93 | CCOC(=O)c1c(S(=O)(=O)Nc2cccc(Cl)c2)c(C)n(C)c1C | inactive | 
94 | CC(=O)N(C)c1ccc(NC(=O)C(F)(F)F)cc1 | -7.18 (active) | 
95 | Cc1cc(OCCCCOc2ccc(C#N)cc2)ccc1[N+](=O)[O-] | inactive | 
96 | NC(=O)NC(=O)C(OC(=O)CCNS(=O)(=O)c1ccccc1)c1ccccc1 (stereo not given) | inactive | 
97 | CN(C)S(=O)(=O)c1cccc(NC(=S)N/N=C/C(=O)c2ccccc2)c1 | -6.77 (active) | 
98 | Cc1ccc(S(=O)(=O)NCCSc2ccccc2)cc1[N+](=O)[O-] | inactive | 
99 | O=C(Nc1cc(C(F)(F)F)ccc1Cl)c1cc2nc3c(c(C(F)(F)F)n2n1)CCCC3 | inactive | 

— PubChem BioAssay AID588676 (Johns Hopkins Ion Channel Center, 2011)
